Avidin bead fluor = compound fluoresces at 488/530 nm on avidin beads; compound fluorescence 488/530 nm, flow cytometry; hits give high values; fluorescence (KMESF) at 10 µM; actives 0.38% (n = 220,000); in the data active = fluorescence above about 47
RGS16-Gao HTS = modulates binding between human RGS16 and Galphao | bead-based flow cytometry RGS16-Galphao binding, fluorescence; actives lie on both sides | binding response (% of control), % at 10 µM | actives 0.38% (n = 220,000) | AID 1441;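 note: Galphao activated by GDP with aluminum fluoride before binding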
Target sequence (O15492 whole entry, looked up): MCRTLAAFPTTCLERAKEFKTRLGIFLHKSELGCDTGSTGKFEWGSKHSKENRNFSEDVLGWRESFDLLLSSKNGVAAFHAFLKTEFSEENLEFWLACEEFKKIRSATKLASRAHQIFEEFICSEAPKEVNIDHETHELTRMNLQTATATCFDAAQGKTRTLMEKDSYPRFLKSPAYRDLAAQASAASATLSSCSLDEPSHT
Target sequence (P09471 whole entry, looked up): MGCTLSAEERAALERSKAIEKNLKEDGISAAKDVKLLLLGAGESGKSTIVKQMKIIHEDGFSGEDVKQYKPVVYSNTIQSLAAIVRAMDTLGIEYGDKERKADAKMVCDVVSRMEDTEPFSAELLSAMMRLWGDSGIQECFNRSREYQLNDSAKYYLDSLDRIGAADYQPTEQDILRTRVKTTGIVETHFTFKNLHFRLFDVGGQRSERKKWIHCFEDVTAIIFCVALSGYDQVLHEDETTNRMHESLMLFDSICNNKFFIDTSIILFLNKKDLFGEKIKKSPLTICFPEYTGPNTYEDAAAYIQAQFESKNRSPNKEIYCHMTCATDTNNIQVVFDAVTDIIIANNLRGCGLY
RGS8-Gao = regulators of human RGS8-Galphao interaction; AID 1423; response (percent of control binding), % at 10 µM; actives 0.34% (n = 220,000); multiplexed bead flow cytometry, RGS8-Galphao binding; actives lie on both sides; P09471; in the data active = response below about 60% or above about 140%; inactive = in between;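 note: Galphao activated as the GDP aluminium fluoride complex binding bead-coupled RGS8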
Target sequence (P09471 whole entry, looked up): as above
RGS4-Gao reg = human RGS4-Galphao interaction regulation; actives 0.33% (n = 220,000); P09471; Multiplexed bead flow cytometry, RGS4-Galphao binding; actives lie on both sides; binding response (% of control), % at 10 µM; in the data active = binding response below about 49% or above about 150%; inactive = in between;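 note: fluorescent Galphao activated with aluminum fluoride binding bead-coupled RGS4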
RGS7-Gao reg = human RGS7-Galphao interaction regulation | Multiplexed bead flow cytometry, RGS7-Galphao binding; actives lie on both sides | binding response (% of control), % at 10 µM | actives 0.35% (n = 220,000) | AID 1439; in the data active = binding response below about 49% or above about 150%; inconclusive = no clear call, values can overlap the other calls; inactive = in between;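 note: fluorescent Galphao held in activated GDP-AlF4 state binding bead-coupled RGS7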
GSH fluor = GSH bead compound fluorescence profile. GSH beads flow cytometry, compound fluorescence 488/530 nm; hits give high values. fluorescence (KMESF) at 10 µM. actives 0.25% (n = 190,000); in the data active = fluorescence above about 89;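 note: glutathione beads carrying GST-tagged Bcl family fusion proteins plus one bare bead set; values are compound well signal with DMSO vehicle wells as background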
RGS4-Gao HTS = modulates binding between human RGS4 and Galphao; shares compounds with RGS16-Gao HTS; multiplexed bead flow cytometry, RGS–Galpha-o binding; RGS4–Galpha-o binding response, % at 10 µM; actives 99% (n = 1,600);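 note: fluorescently labeled Galpha-o bound to GDP with aluminium fluoride binding biotinylated RGS beads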
Biotin-avidin = biotin-avidin bead binding disruption counter-screen. shares compounds with RGS16-Gao HTS. streptavidin beads, fluorescein-biotin binding, flow cytometry. inhibition, % at 10 µM. 1,700 tested, under 10 active;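 active = inhibition above 50%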;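 note: median green fluorescence of gated singlet beads compared with DMSO control wells; 0% = DMSO wells and 100% = complete loss of bead fluorescence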
RGS8-Gao confirm = RGS8-Galphao interaction regulation, single point confirmation | AID 1836 | bead-based flow cytometry RGS8-Galphao binding, fluorescence; actives lie on both sides | shares compounds with RGS16-Gao HTS | binding response (% of control), % at 10 µM | actives 3% (n = 1,700); in the data active = binding response below about 72% or above about 130%; inactive = in between;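 note: Galphao activated as GDP AlF4 complex before binding bead RGS8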
RGS7-Gao single = confirmation of regulators of human RGS7-Galphao interaction. shares compounds with RGS16-Gao HTS. bead-based flow cytometry RGS7-Galphao binding; actives lie on both sides. actives 7.8% (n = 1,700). response (percent of control binding), % at 10 µM; in the data active = response below about 75% or above about 130%; inactive = in between;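 note: fluorescent Galphao activated with GDP and aluminum fluoride binding bead-coupled RGS7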
RGS16-Gao conf = RGS16-Galphao interaction regulation, single point confirmation; shares compounds with RGS16-Gao HTS; bead-based flow cytometry, RGS16-Galphao binding; actives lie on both sides; response (% of control binding), % at 10 µM; actives 4% (n = 1,700); AID 1838; in the data active = response below about 74% or above about 130%; inactive = in between;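 note: Galphao activated as the GDP aluminium fluoride complex binding bead-coupled RGS16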
RGS4-Gao single = RGS4-Galphao interaction regulation, single point confirmation; RGS4-Galphao binding, multiplexed bead flow cytometry; actives lie on both sides; binding response (% of control), % at 10 µM; actives 4% (n = 1,700); shares compounds with RGS16-Gao HTS; AID 1840; in the data active = binding response below about 74% or above about 130%; inactive = in between
RGS19-Gao single = confirmation of regulators of human RGS19-Galphao interaction | bead-based flow cytometry RGS19-Galphao binding; actives lie on both sides | response (percent of control binding), % at 10 µM | actives 5% (n = 1,700) | shares compounds with RGS16-Gao HTS; in the data active = response below about 50% or above about 160%; inactive = in between;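 note: 100% = no compound control and 0% = blank background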
* hit, by the source's call; ? = inconclusive; . = not tested or not shown; [ ] = dose if it differs, or a comment. Only some compounds are listed: those with a hit (about 1.2% of all), similar ones and a draw of the others. Unless noted, the rule behind the calls is not given here.

SMILES	Avidin bead fluor	RGS16-Gao HTS	RGS8-Gao	RGS4-Gao reg	RGS7-Gao reg	GSH fluor	Biotin-avidin	RGS8-Gao confirm	RGS7-Gao single	RGS16-Gao conf	RGS4-Gao single	RGS19-Gao single	others
CCOC(=O)COc1nc(-c2ccc(Cl)cc2)cc(-c2ccco2)c1C#N	82*	155	110	177*[activator]	?	.	0	100	98	100	100	93
Cc1ccc(N=Nc2ccc(O)c3ncccc23)cc1C	10	100	99	96	92	10	.	.	.	.	.	.
O=C(CCSCc1ccc(Cl)cc1)NCCc1ccccc1	12	93	97	103	97	11	.	.	.	.	.	.
CC(C)CCNC(=O)NC(=O)COC(=O)c1cc(S(=O)(=O)N2CCOCC2)ccc1N1CCCCC1	0	16*	12*	25*	13*	30	0	96	81	96	90	71
Cc1ccc(CC(=O)O/N=C(\N)Cc2ccc([N+](=O)[O-])cc2)cc1	9	17*	78	92	88	7	.	.	.	.	.	.	RGS4-Gao HTS=92*
C=CCNCCCOc1ccc(C)cc1Br	7	24*	90	90	95	11	-1	105	102	109	102	142	RGS4-Gao HTS=90*
O=C(c1ccc([N+](=O)[O-])cc1)N(Cc1ccc(Br)cc1)N1C(=O)CCCC1=O	13	103	100	100	97	60	.	.	.	.	.	.
O=c1oc2ccccc2cc1-c1nc2c(s1)CCc1ccccc1-2	10	105	100	96	103	12	.	.	.	.	.	.
COc1ccc(CCNc2nnc(C)c(=O)[nH]2)cc1OC	12	99	100	98	96	27	.	.	.	.	.	.
c1ccc(-c2csc3ncn4cnnc4c23)cc1	15	96	101	96	95	10	.	.	.	.	.	.
CCN(CC)NC(=S)Nc1ccccc1	11	115	107	106	105	35	.	.	.	.	.	.
Cc1ccc(OCc2nnc(SCC(=O)Nc3ccc4c(c3)OCO4)n2C)cc1	11	93	99	94	98	66	.	.	.	.	.	.
O=C(O)COc1ccc(-c2nccc(-c3ccccn3)n2)cc1	8	97	97	98	92	25	.	.	.	.	.	.
CC(C)CCNC(=O)c1onc(CSc2ccncc2)c1C(=O)NCCC(C)C	13	103	97	103	?	.	.	.	.	.	.	.
CCOC(=O)c1cc2c(n(-c3ccccc3)c1=O)CC(C)(C)CC2=O	8	91	101	96	95	57	.	.	.	.	.	.
CCCc1cc(=O)[nH]c(SCC(=O)c2ccc3c(c2)NC(=O)CO3)n1	179*	342*[activator]	150*[activator]	387*[activator]	?	.	-1	99	84	92	88	78
CCCNC(=O)C(NS(=O)(=O)c1cccc2nsnc12)c1ccccc1 (stereo not drawn)	8	106	102	102	103	15	.	.	.	.	.	.
Cc1sc2nc(CN(C(=O)NC3CCCCC3)C3CCCCC3)[nH]c(=O)c2c1C	23	101	100	99	102	16	.	.	.	.	.	.
COc1ccc(Nc2ccc(S(=O)(=O)N3CCCCCC3)cc2[N+](=O)[O-])cc1	7	107	103	105	.	9	2	90	88	89	91	78
COc1ccc(OC)c(NC(=O)CSc2nnc(CNC(=O)COc3ccc(Cl)cc3)o2)c1	68*	117	104	105	159*[activator]	15	-2	104	104	106	104	100	RGS4-Gao HTS=105*
CNC(=O)N(O)C1N(/N=C/c2cccs2)C(=S)SC1(C)C (stereo not drawn)	7	100	100	105	?	.	.	.	.	.	.	.
O=C(Cn1cccc1C(=O)c1ccccc1)NCc1ccc(Cl)cc1	11	103	100	101	99	20	.	.	.	.	.	.
Cc1ccc(Sc2c(O)c3ccccc3n(C)c2=O)cc1	1	14*	68	99	91	12	0	103	107	105	109	96	RGS4-Gao HTS=99*
Cc1ccc(C)c(N2CN(Cc3cccnc3)CNC2=S)c1	2	21*	69	93	98	10	2	104	104	107	104	96	RGS4-Gao HTS=93*
Nc1nc(SCC(=O)Nc2ccccc2)[nH]c(=O)c1-c1ccccc1	.	.	.	.	.	36	0	98	96	101	99	106
O=S1(=O)CC/C(=N/Nc2ccccn2)c2cc(F)ccc21	6	101	100	102	?	.	.	.	.	.	.	.
COc1ccccc1-c1ccc(=O)n(CC(=O)NCc2ccc3c(c2)OCO3)n1	6	104	100	102	103	14	.	.	.	.	.	.

Bioassay records deposited in PubChem BioAssay by NMMLSC.
